{"source": "the supplement of paper PMC3334620", "note": "The full ranking holds about 33,000 sequences; the median of “E-score (-0.5 to 0.5)” is about -8e-05, and the highest 2% start at about 0.23. The sample as a whole holds a higher share of the highest values than the screen did."}
{"biological_target": "T1, Nrg2 (UniProt P38082)", "T1 sequence": "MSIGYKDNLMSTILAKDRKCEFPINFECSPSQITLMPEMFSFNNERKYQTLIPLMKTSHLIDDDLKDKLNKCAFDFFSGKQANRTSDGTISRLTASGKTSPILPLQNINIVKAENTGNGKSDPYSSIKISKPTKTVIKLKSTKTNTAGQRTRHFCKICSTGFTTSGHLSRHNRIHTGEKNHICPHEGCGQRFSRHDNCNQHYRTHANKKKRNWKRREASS", "test": "PBM E-score (8-mer binding enrichment) (E-score (-0.5 to 0.5)); higher = stronger / more preferred TF binding", "details": "protein concentration: 100 nM; construct: GST-full length", "procedure": "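Universal 'all 10-mer' protein binding microarrays (Agilent AMADID 015681) probed with GST-tagged S. cerevisiae TFs (full-length or DBD) made by in vitro transcription/translation (PURExpress), about 100-200 nM. Bound TF was detected with fluorescent anti-GST. Each ungapped 8-mer (which stands for itself and its reverse complement) is scored by the PBM enrichment score (E-score), a modified Wilcoxon-Mann-Whitney statistic from -0.5 to +0.5, computed with the Universal PBM Analysis Suite. Scale: above 0.35 generally sequence-specific binding.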"}
{"sequence": "GGCCCCAA", "PBM E-score": -0.0979}
{"sequence": "CCAACGGG", "PBM E-score": 0.0593}
{"sequence": "CCTGAAGG", "PBM E-score": -0.0247}
{"sequence": "AAACCATC", "PBM E-score": 0.103}
{"sequence": "AGTCTTGA", "PBM E-score": -0.0377}
{"sequence": "ATCTGAGG", "PBM E-score": 0.0579}
{"sequence": "CCATATCA", "PBM E-score": 0.00491}
{"sequence": "GAGTCTCC", "PBM E-score": -0.178}
{"sequence": "AGCTTACA", "PBM E-score": 0.128}
{"sequence": "AACGAAAC", "PBM E-score": 0.117}
{"sequence": "ACCCTTAA", "PBM E-score": 0.152}
{"sequence": "AGACCCAC", "PBM E-score": 0.0598}
{"sequence": "GGATCTGA", "PBM E-score": -0.0992}
{"sequence": "CACAAAAA", "PBM E-score": 0.131}
{"sequence": "ATTCCACA", "PBM E-score": 0.243}
{"sequence": "AAGGGGCG", "PBM E-score": -0.117}
{"sequence": "ATGCTTTA", "PBM E-score": -0.178}
{"sequence": "AGTAAGGG", "PBM E-score": 0.233}
{"sequence": "ATTAACTA", "PBM E-score": 0.136}
{"sequence": "AGGGCCCA", "PBM E-score": 0.359}
{"sequence": "GCGACCAA", "PBM E-score": 0.248}
{"sequence": "AGTTTGAA", "PBM E-score": 0.23}
{"sequence": "CAGCAGCC", "PBM E-score": 0.0863}
{"sequence": "CACCCTTA", "PBM E-score": 0.147}
{"sequence": "AGCTAGCG", "PBM E-score": 0.00875}
{"sequence": "TGGTTCAA", "PBM E-score": 0.103}
{"sequence": "AATGTTGA", "PBM E-score": -0.019}
{"sequence": "AGCAAAGA", "PBM E-score": -0.0188}
{"sequence": "CGCATGCC", "PBM E-score": 0.145}
{"sequence": "ATAGAAGA", "PBM E-score": -0.158}
{"sequence": "ATCAATTG", "PBM E-score": 0.15}
{"sequence": "GTATCGAC", "PBM E-score": 0.123}
{"sequence": "CGCACGAG", "PBM E-score": -0.0371}
{"sequence": "ACAACACA", "PBM E-score": 0.0869}
{"sequence": "AAAGAACG", "PBM E-score": 0.0453}
{"sequence": "TGCCCGCA", "PBM E-score": 0.148}
{"sequence": "CCTTTCCG", "PBM E-score": -0.116}
{"sequence": "ACCGCGCC", "PBM E-score": 0.00956}
{"sequence": "CGAAATGA", "PBM E-score": 0.127}
{"sequence": "CGAACAAA", "PBM E-score": 0.279}
{"sequence": "GCCGCCAC", "PBM E-score": -0.231}
{"sequence": "AATCCCTA", "PBM E-score": 0.154}
{"sequence": "ACTTGGAG", "PBM E-score": -0.108}
{"sequence": "ACCATCTC", "PBM E-score": 0.0848}
{"sequence": "CGCGTTTA", "PBM E-score": 0.0535}
{"sequence": "CATGGCCA", "PBM E-score": -0.042}
{"sequence": "AGCGCGCG", "PBM E-score": 0.274}
{"sequence": "GCATAATA", "PBM E-score": 0.201}
{"sequence": "GATCGCGA", "PBM E-score": 0.168}
{"sequence": "AGCTATGG", "PBM E-score": -0.0356}
{"sequence": "AGGCGCCC", "PBM E-score": -0.0716}
{"sequence": "AATATCGA", "PBM E-score": 0.244}
{"sequence": "ATGAGGTC", "PBM E-score": -0.142}
{"sequence": "CCACTGTA", "PBM E-score": 0.064}
{"sequence": "TGAGTCAA", "PBM E-score": 0.0756}
{"sequence": "CATTCGCA", "PBM E-score": -0.0034}
{"sequence": "TGCCCACA", "PBM E-score": -0.0506}
{"sequence": "AGAGGGAC", "PBM E-score": -0.0381}
{"sequence": "GCAACGAA", "PBM E-score": 0.187}
{"sequence": "CTCCCTGA", "PBM E-score": 0.0641}
{"sequence": "AGCGTCGA", "PBM E-score": 0.244}
{"sequence": "ATCTCATC", "PBM E-score": 0.0993}
{"sequence": "CGGCGCGA", "PBM E-score": 0.121}
{"sequence": "AGGGACCC", "PBM E-score": 0.337}
{"sequence": "CGGTCCAC", "PBM E-score": -0.222}
{"sequence": "GTCTTTCA", "PBM E-score": -0.177}
{"sequence": "ATAAATAC", "PBM E-score": 0.283}
{"sequence": "CCGAACGC", "PBM E-score": 0.0363}
{"sequence": "TCGAAACA", "PBM E-score": 0.232}
{"sequence": "CTTGATAA", "PBM E-score": 0.147}
{"sequence": "ATAACATA", "PBM E-score": 0.123}
{"sequence": "AAGGGCCG", "PBM E-score": -0.0822}
{"sequence": "CTATTCAA", "PBM E-score": 0.0974}
{"sequence": "ACTCATTC", "PBM E-score": 0.117}
{"sequence": "CGCTACTC", "PBM E-score": -0.0612}
{"sequence": "GCCACAAA", "PBM E-score": 0.0838}
{"sequence": "AACAAATT", "PBM E-score": 0.251}
{"sequence": "GAGGGTCC", "PBM E-score": 0.282}
{"sequence": "TACATACA", "PBM E-score": 0.199}
{"sequence": "AGCGTCGG", "PBM E-score": -0.0319}
{"sequence": "CATGGTCA", "PBM E-score": 0.236}
{"sequence": "CGAGTGCA", "PBM E-score": 0.0846}
{"sequence": "AATACAAA", "PBM E-score": 0.269}
{"sequence": "CACTGAGC", "PBM E-score": -0.0828}
{"sequence": "CCATGCCC", "PBM E-score": -0.111}
{"sequence": "AGATTATA", "PBM E-score": 0.0559}
